# The supplement of paper PMC11732987, “Enantioselective OTUD7B fragment discovery through chemoproteomics screening and high-throughput optimisation” (Communications Chemistry, 2025)
# Values without a mark were called inactive.
# Tests used:
# Experiment in all cases: log2 ratio of Biotin-Ahx-Ub-VS probe labelling (fragment/DMSO); higher = less target engagement (more negative = stronger competition), active = hit call of the paper (q ≤ 0.05, log2 ratio ≤ -1)
# Conditions in all cases: compound concentration: 200 uM; treatment time: 3 h
# ALG13 = biological target: T1, ALG13 (UniProt Q9NP73)
# T1 sequence (whole entry): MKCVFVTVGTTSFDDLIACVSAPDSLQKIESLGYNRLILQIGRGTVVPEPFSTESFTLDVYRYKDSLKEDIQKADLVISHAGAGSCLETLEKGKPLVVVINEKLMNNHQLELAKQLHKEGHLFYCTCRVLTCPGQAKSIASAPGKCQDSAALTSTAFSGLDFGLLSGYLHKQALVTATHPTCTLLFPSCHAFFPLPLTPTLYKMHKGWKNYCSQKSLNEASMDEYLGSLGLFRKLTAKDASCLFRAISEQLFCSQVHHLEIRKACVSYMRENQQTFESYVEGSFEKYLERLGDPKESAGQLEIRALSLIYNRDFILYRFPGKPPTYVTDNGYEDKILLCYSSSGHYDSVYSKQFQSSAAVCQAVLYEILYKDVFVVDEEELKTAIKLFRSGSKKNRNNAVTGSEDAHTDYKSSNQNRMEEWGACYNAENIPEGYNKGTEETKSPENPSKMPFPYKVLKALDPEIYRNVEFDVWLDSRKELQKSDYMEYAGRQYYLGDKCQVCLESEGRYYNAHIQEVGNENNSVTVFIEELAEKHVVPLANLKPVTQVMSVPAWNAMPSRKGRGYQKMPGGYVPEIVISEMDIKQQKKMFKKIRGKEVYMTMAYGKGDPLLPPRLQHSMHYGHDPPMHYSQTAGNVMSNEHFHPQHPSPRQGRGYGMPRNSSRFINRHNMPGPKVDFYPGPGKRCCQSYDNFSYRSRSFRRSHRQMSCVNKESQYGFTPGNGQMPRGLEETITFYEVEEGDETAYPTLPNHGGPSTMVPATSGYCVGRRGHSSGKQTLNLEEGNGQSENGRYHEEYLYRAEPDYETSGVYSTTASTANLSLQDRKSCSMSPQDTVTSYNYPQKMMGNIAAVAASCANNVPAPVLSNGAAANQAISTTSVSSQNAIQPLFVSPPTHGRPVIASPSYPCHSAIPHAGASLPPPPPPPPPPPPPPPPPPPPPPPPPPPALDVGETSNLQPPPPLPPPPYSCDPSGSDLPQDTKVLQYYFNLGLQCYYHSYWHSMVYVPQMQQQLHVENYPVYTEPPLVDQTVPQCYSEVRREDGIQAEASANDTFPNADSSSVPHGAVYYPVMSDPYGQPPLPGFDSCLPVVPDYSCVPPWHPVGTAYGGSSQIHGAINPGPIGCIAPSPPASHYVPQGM
# How it was run: (§1)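 Labelling with Biotin-Ahx-Ub-VS (0.5 µM final, 1 h) followed a 3 h triplicate treatment of HEK293T lysate (495 µg per sample, Tris/CHAPS/IGEPAL buffer with protease inhibitors) with fragment at 200 µM or vehicle. Labelled DUBs were NeutrAvidin-enriched, digested with LysC and trypsin, and run by diaPASEF LC-MS/MS. The values, average log2 fragment/vehicle ratios by unpaired t-test, come from global-median-normalised Spectronaut label-free quantities. Proteins with ≥2 unique peptides were used.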
# ATXN3 = ATXN3 (UniProt P54252)
# Chain of ATXN3 (P54252 whole entry): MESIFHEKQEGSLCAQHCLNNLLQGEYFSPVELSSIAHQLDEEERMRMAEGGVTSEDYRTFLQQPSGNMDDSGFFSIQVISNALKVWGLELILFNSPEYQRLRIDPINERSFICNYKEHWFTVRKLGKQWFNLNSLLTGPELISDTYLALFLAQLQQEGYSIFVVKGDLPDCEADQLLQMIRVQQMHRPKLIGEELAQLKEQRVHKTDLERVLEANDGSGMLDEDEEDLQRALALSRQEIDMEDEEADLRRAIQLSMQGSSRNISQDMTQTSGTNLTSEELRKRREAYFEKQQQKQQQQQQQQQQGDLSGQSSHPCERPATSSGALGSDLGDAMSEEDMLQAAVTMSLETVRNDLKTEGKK
# How it was run: as §1
# BAP1 = biological target: T2, BAP1 (UniProt Q92560)
# T2 sequence (whole entry): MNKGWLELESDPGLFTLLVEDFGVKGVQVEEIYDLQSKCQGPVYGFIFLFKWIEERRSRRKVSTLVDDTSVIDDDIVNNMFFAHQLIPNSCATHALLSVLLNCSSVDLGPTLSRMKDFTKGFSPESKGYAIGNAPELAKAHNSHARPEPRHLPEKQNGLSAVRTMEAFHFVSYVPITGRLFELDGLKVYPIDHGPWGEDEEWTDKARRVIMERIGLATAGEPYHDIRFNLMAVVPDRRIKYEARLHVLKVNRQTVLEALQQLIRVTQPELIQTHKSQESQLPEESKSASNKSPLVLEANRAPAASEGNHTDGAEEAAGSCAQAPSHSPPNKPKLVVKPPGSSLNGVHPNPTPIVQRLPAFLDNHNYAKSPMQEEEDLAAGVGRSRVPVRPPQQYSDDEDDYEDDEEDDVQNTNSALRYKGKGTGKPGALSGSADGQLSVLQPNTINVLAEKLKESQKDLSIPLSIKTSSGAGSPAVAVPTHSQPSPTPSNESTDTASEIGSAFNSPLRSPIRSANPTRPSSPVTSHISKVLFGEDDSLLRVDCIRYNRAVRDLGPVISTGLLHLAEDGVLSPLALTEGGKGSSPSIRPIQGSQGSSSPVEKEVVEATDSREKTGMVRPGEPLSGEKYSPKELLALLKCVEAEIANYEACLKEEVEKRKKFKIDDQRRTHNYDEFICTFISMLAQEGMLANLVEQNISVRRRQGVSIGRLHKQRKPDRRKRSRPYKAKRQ
# How it was run: as §1
# EIF3F = EIF3F (UniProt O00303)
# Chain of EIF3F (O00303 whole entry): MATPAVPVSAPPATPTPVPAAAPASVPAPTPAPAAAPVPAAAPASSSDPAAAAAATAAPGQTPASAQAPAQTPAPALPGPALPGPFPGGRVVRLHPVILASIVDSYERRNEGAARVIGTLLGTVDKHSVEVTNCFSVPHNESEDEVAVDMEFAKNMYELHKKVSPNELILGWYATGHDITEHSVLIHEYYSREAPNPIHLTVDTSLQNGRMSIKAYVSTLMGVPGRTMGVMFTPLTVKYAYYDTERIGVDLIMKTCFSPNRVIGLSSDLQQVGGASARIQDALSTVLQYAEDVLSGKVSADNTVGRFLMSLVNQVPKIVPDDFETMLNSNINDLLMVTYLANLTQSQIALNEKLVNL
# How it was run: as §1
# EIF3H = EIF3H (UniProt O15372)
# Chain of EIF3H (O15372 whole entry): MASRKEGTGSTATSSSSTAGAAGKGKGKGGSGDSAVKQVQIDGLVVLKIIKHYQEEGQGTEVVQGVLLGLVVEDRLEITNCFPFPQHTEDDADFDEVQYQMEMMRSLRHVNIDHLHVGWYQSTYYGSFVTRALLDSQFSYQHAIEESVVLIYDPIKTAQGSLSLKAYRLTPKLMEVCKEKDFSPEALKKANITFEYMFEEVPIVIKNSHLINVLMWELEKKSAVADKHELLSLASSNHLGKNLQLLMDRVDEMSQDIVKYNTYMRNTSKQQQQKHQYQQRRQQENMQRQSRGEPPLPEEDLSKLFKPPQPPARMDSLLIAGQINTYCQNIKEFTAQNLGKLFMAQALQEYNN
# How it was run: as §1
# FAM105A = biological target: T3, FAM105A (UniProt Q9NUU6)
# T3 sequence (whole entry): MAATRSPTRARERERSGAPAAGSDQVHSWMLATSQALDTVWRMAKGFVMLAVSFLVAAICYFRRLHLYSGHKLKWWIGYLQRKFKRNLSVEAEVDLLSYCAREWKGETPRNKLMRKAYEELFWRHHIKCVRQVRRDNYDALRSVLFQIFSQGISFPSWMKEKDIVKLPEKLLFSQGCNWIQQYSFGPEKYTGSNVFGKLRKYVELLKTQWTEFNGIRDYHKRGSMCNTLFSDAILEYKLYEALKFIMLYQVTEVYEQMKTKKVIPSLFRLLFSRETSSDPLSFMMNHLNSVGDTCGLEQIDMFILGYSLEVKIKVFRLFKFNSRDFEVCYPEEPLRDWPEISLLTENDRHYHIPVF
# How it was run: as §1
# OTUB1 = OTUB1 (UniProt Q96FW1)
# Chain of OTUB1 (Q96FW1 whole entry): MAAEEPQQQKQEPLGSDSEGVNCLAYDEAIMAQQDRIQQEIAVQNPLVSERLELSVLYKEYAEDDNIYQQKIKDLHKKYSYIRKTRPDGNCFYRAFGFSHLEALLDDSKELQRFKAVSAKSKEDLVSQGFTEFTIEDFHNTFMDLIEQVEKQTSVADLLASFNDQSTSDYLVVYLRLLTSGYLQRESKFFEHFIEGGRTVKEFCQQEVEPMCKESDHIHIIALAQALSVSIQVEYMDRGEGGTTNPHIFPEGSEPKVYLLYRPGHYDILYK
# How it was run: as §1
# OTUD4 = biological target: T4, OTUD4 (UniProt Q01804)
# T4 sequence (whole entry): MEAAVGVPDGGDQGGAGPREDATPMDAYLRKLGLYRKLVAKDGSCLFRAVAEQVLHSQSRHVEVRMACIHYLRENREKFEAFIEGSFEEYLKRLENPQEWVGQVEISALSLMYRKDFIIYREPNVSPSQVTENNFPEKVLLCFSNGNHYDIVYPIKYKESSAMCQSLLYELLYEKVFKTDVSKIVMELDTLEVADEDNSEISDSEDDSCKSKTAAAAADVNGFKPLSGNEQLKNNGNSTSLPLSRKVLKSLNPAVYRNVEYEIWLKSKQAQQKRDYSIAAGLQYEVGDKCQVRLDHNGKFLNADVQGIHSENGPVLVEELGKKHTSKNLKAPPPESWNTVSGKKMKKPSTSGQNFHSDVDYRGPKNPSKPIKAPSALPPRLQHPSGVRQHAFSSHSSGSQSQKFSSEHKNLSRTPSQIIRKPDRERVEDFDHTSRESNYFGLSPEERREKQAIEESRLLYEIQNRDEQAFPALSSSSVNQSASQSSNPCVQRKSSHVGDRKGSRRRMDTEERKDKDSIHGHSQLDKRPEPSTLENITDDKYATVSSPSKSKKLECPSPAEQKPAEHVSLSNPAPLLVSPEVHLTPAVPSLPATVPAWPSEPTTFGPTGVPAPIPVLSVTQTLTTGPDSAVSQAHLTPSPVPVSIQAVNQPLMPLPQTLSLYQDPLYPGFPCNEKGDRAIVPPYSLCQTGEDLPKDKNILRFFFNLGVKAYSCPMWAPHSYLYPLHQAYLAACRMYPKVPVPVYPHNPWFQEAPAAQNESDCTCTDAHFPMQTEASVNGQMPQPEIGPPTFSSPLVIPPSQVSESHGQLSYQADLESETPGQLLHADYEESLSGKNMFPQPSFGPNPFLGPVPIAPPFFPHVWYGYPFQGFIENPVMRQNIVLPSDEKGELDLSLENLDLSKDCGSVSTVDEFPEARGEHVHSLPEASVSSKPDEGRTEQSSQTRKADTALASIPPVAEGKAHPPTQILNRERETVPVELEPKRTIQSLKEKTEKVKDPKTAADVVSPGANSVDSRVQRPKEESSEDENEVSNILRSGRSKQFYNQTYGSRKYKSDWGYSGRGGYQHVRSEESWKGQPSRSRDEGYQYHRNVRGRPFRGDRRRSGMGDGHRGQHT
# How it was run: as §1
# OTUD5 = biological target: T5, OTUD5 (UniProt Q96G74)
# T5 sequence (whole entry): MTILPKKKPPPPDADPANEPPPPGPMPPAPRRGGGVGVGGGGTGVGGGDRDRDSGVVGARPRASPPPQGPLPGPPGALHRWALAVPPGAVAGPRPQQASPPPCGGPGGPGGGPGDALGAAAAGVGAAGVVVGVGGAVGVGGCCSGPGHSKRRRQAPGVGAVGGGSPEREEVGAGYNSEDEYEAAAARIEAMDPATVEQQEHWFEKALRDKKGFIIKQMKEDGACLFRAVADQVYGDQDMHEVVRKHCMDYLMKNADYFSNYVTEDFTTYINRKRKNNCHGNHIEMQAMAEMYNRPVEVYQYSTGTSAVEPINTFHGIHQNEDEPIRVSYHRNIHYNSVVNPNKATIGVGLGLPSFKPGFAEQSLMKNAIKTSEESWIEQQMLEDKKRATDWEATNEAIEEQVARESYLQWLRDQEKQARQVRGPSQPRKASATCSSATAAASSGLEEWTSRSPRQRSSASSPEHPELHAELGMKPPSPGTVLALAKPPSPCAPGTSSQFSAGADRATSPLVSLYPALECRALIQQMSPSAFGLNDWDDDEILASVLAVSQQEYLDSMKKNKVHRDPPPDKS
# How it was run: as §1
structure (smiles),measurement,setting,value
O=C(CCl)NCc1ccc(N2CCOCC2)c(F)c1,log2 ratio of Biotin-Ahx-Ub-VS probe labelling,ALG13,-0.435
same,log2 ratio of Biotin-Ahx-Ub-VS probe labelling,ATXN3,-0.0444
same,log2 ratio of Biotin-Ahx-Ub-VS probe labelling,BAP1,-2.54 (active)
same,log2 ratio of Biotin-Ahx-Ub-VS probe labelling,EIF3F,-0.139
same,log2 ratio of Biotin-Ahx-Ub-VS probe labelling,EIF3H,-0.335
same,log2 ratio of Biotin-Ahx-Ub-VS probe labelling,FAM105A,0.388
same,log2 ratio of Biotin-Ahx-Ub-VS probe labelling,OTUB1,-0.0261
same,log2 ratio of Biotin-Ahx-Ub-VS probe labelling,OTUD4,-0.0414
same,log2 ratio of Biotin-Ahx-Ub-VS probe labelling,OTUD5,0.0267
